This is an account of results in PubChem BioAssay AID1672 (Johns Hopkins Ion Channel Center, 2009).

Hit rate of the full screen: of about 310,000 compounds, about 2,600 (0.84%) were called active.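 Rule for the calls: active = fluorescence ratio B-score at or below minus 3 SD of library scores, with starting-brightness B-score within 2 SD (cut at about -4.2 in these data); inactive = the rest.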 Only a selection was taken, and actives are over-represented in it overall.

In this assay the target is Inward rectifier potassium channel 2 (Mus musculus) (UniProt P35561). Kind of assay: blocks the mouse Kir2.1 inward-rectifier potassium channel (AID 1672).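 Note: channel flux triggered by added potassium and thallium sulfate stimulus; B-score of peak minus minimum fluorescence over baseline after thallium stimulus; more negative B-score means stronger Kir2.1 block with less thallium influx.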 The note with it: HEK293-Kir2.1, FluxOR thallium flux fluorescence; at 10 µM; stronger effect = lower value.
Inward rectifier potassium channel 2 (Mus musculus), sequence (P35561 whole entry, looked up): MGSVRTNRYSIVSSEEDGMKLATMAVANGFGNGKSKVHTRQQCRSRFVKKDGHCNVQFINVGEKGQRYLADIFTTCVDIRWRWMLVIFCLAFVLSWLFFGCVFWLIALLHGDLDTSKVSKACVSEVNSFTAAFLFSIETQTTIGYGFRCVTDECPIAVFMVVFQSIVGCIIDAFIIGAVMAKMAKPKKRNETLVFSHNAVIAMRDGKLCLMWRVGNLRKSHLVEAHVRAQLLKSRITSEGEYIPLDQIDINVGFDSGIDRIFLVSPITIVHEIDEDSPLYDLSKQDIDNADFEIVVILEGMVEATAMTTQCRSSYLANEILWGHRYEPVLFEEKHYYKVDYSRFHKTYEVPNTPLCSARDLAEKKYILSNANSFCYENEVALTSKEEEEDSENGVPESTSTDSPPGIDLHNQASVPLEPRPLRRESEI
In the case of `CC(OC(=O)CCCc1c[nH]c2ccccc12)C(=O)Nc1ccc(S(N)(=O)=O)cc1` (stereo not drawn), the B-score is -0.01 (inactive).
Regarding `S=C(Nc1ccc(Br)cc1)NC1CCN(Cc2ccccc2)CC1`, the B-score is -9.22 (active).
In the case of `O=C(CN1CCOCC1)Nc1cccc([N+](=O)[O-])c1`, the B-score was -1.26 (inactive).
With `CC(C)CN(C(=O)Cn1c(=O)cnc2ccccc21)C1CCS(=O)(=O)C1` (stereo not drawn), the B-score was -2.2 (inactive).
In the case of `O=C(NNC(=O)c1ccc(-c2ccccc2)cc1)Nc1ccccc1`, the B-score was -0.44 (inactive).
For `CCCCN1C(N)=NC[C@@H]1CC1CCCCC1` the value was -1.04 (inactive); for `CCN(CC(=O)NCc1cccs1)C(=O)c1ccc(OC)c(S(=O)(=O)N2CCOCC2)c1`, -0.52 (inactive).
For the compound `Cc1ccc(-c2nn(-c3ccccc3)cc2/C=C2\SC(=S)N(CCCCCC(=O)O)C2=O)o1`, the B-score is -6 (active).
`NS(=O)(=O)c1ccc(CCNC(=O)NC2CCCCC2)cc1`: the B-score was -0.34 (inactive).
For `Cc1cc(OCC(=O)N(C)c2c(N)n(Cc3ccccc3)c(=O)[nH]c2=O)c(C(C)C)cc1Cl` the value was -0.39 (inactive); for `Cn1c(SCC(=O)c2ccccc2)ncc(C(=O)Nc2ccc(F)cc2)c1=O`, 1.98 (inactive).
Next, `c1ccc(C2CNCc3c2ccc2ccccc32)cc1` (stereo not drawn): -11.2 (active); `COc1cccc(OCCCN2CCCCCC2)c1`: 0.91 (inactive); `COc1cc(OC)c2ccc(=O)oc2c1C(CCN1CCN(c2ccccc2)CC1)c1ccc2c(c1)OCO2` (stereo not drawn): -0.17 (inactive).
For `COc1ccc(NC(=O)/C(Cl)=C(/Cl)S(=O)Cc2ccc(C)cc2)cn1` (stereo not drawn) the value was -5.16 (active); for `c1ccc(-c2ccccc2OCCN2CCCCC2)cc1`, -1.64 (inactive).
In the case of `Cc1ccc(NC(=O)C2CC(=O)N(c3ccc4c(c3)OCCO4)C2)cc1S(=O)(=O)N1CCCCCC1` (stereo not drawn), the B-score was -0.57 (inactive).
Take `CC(C)(C)NCCCOc1ccc(Cl)cc1C(C)(C)C`: the B-score is -3 (inactive).
As for `COc1cc2ccccc2cc1C(=O)Nc1ccncc1`, the B-score was -0.09 (inactive).
Consider `CCOC(=O)c1c(NC(=O)CSc2nnc(C)c(=O)[nH]2)sc2c1CCC2`, for which the B-score was 1.75 (inactive).
As for `CCS(=O)(=O)c1cc([N+](=O)[O-])c(Sc2ccccc2N)s1`, the B-score was 0.71 (inactive).
Consider `Cn1c(CO)cnc1SCc1ccccc1`, for which the B-score is 0.48 (inactive).
For `COc1ccccc1CCC(=O)OCC(=O)N1CCN(S(=O)(=O)c2ccc(C)cc2C)CC1`, the B-score is -0.28 (inactive).
For `O=C(/C=C/c1ccc2c(c1)OCO2)NCc1ccc(F)cc1`, the B-score was -0.53 (inactive).
For `C=CS(=O)c1sc(Cl)c(N2CCOCC2)c1[N+](=O)[O-]` (stereo not drawn) the value was -4.54 (active).
Take `O=C(CSc1nnc(-c2cccnc2)n1Cc1ccco1)c1ccc(Cl)cc1`: the B-score is -3.48 (inactive).
Turning to `CSCC(=O)N1CCCC(C(=O)c2cc(F)ccc2F)C1` (stereo not drawn), the B-score was 1.27 (inactive).
For `COc1ccccc1OCC(O)CN1CCOCC1` (stereo not drawn) the value was 1.4 (inactive).
